Cycloheximide cs: counter-screen hit for Shiga toxin inhibitors, cycloheximide | max response, % | 300,000 compounds, 12% hits | cell reporter, cycloheximide protein synthesis inhibition counterscreen; in the data active means max response mostly above about 13%, no sharp cut-off; inactive means mostly below about 14%; further: read at 38.3 µM for the half of the compounds with a filed dose; 0% is about no effect
Pf growth 48h: P. falciparum growth inhibition at 48 hours (one generation). P. falciparum luciferase growth in erythrocytes, 48 h. Potency, µM (series often up to 28.7 µM), for the others: top-dose activity change, negative = inhibition, hits mostly inhibitors. 310,000 compounds, 5.9% hits; further: potency means the concentration at half of the fitted maximal effect; on the % scale 0 is the no-effect control and ±100 the full control effect
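Erythrocytes infected with P. falciparum carrying an integrated firefly luciferase reporter (2% hematocrit, 0.1% parasitemia final) were exposed to compounds in RPMI 1640 with 0.5% Albumax at 37 C, 5% CO2. Growth inhibition was scored as reduced luminescence.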
HCV inh: HCV inhibition; Huh7.5.1 HCVcc-Cre infection, luciferase reporter, 44 h; Potency, µM (series often up to 41.8 µM), for inactives: at the top dose activity change, negative = inhibition, most hits filed as inhibitors; 340,000 compounds, 3.4% hits; AID 651820; further: potency means the concentration at half of the fitted maximal effect; on the % scale 0 is the no-effect control and ±100 the full control effect
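Reporter virus HCVcc-Cre (~0.5 moi) infects cells exposed to compound; seeding density 1,000 cells/well with 4 h settling beforehand. Luminescence, 15 sec read, taken 44 h post-infection following a 15 min RT substrate incubation.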
AMA1-RON2 inh: inhibitors of Plasmodium falciparum AMA1-RON2 interaction; AlphaScreen AMA1-biotinylated RON2 peptide binding; Potency, µM (top dose mostly 58.2 µM), for the others: top-dose activity change, negative = inhibition, usual class: inhibitors; 360,000 compounds, 0.2% hits; AID 720542;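 further: potency means the concentration at half of the fitted maximal effect; 0% = vehicle wells and -100% = peptide control; nearly all actives have a fitted effect of over 45% in size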
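AMA1 (3D7) with his tag at 25 nM final met compounds first, then biotinylated RON2 peptide at 25 nM; detection used donor plus acceptor beads, 10 µg/mL apiece, read by AlphaScreen after 30 min at room temperature.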
Shiga inhibitor: inhibitors of Shiga toxin in Vero cells. Vero cells, Shiga toxin protein synthesis inhibition reporter. 290,000 compounds, 9.2% hits. inhibition, % at 38.7 µM; in the data active means inhibition mostly above about 28%, no sharp cut-off; inactive means mostly below about 43%; further: 0% is about no effect
Pf growth 96h: inhibits malaria parasite growth, 96 h; 320,000 compounds, 6.9% hits; Potency, µM (doses to about 28.7 µM), without a hit: at the highest dose activity change, negative = inhibition, hits mostly inhibitors; P. falciparum luciferase reporter growth, 96 h; further: potency means the concentration at half of the fitted maximal effect; on the % scale 0 is the no-effect control and ±100 the full control effect
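Two-generation exposure (96 h) targets delayed-death phenotype. Reporter parasites carrying integrated firefly luciferase, in red cells at 2% hematocrit and 0.05% parasitemia final, kept at 37 C, 5% CO2; luminescence loss indicates inhibition.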
The depositor's hits bear a star. Hits are enriched below; roughly 21% of the tested compounds scored in any of these assays. Unless noted, the call rests on the fitted dose curve; in most records, active means well fitted curve in the direction sought with a large enough effect; inconclusive means small, poorly fitted or top-dose-only effect, or another doubt; inactive means no such curve, though single readings can be large; an effect the other way counts as inactive or inconclusive.

Results for O=C(Nc1ccc(-c2nc3cc(Cl)ccc3o2)cc1)C1CCCO1 (configuration not stated) ?
Cycloheximide cs: 29.7*; Pf growth 48h: 231.9%; HCV inh: -5.3%; AMA1-RON2 inh: 7.1%; Shiga inhibitor: 69.6*; Pf growth 96h: inactive

What do the screens show for `Cc1ccc(S(=O)(=O)N2CCCC2)cc1C(=O)NCCOc1ccccc1`?
Pf growth 48h: inconclusive; HCV inh: -7.7%; AMA1-RON2 inh: 0.5%; Pf growth 96h: -7.1%

Results for O=C(Nc1ccc(S(=O)(=O)N2CCCCC2)cc1)c1ccc(CN2CCOCC2)cc1 ?
Cycloheximide cs: -2.2; Pf growth 48h: inconclusive; HCV inh: 2.82µM*; AMA1-RON2 inh: 21.9%; Shiga inhibitor: -5.1; Pf growth 96h: -23.0%

Results for CSc1nc2ccc(S(=O)(=O)N(C)C)cc2s1 ?
Cycloheximide cs: 8.0; HCV inh: 12.8%; AMA1-RON2 inh: -2.8%; Shiga inhibitor: -4.0; Pf growth 96h: 11.7µM*

How did O=C(CCC1COc2ccccc2O1)NCc1ccccc1 (configuration not stated) do in these assays?
Cycloheximide cs: -2.3; HCV inh: -10.1%; AMA1-RON2 inh: 2.8%; Shiga inhibitor: -17.0; Pf growth 96h: 3.7µM*

What do the screens show for `COC(=O)[C@]12CCCCC=C1N(Cc1ccc(Cl)cc1Cl)C(=O)[C@H](CC(=O)N1CCC(c3ccccc3)CC1)C2`?
AMA1-RON2 inh: -6.9%

Results for c1ccc(-c2nc3nonc3c3nc4ccccc4n23)cc1 ?
Cycloheximide cs: -1.8; Pf growth 48h: -4.8%; HCV inh: -15.3%; AMA1-RON2 inh: -4.4%; Shiga inhibitor: -19.7; Pf growth 96h: 13.1µM*

How did COc1ccc(S(=O)(=O)N2CCC(C(=O)NCCc3ccccc3)CC2)cc1 do in these assays?
Cycloheximide cs: -2.5; Pf growth 48h: -10.9%; HCV inh: 5.1%; AMA1-RON2 inh: -3.4%; Shiga inhibitor: -5.3; Pf growth 96h: -21.7%

Results for Cc1ccc2c(c1)=NC(=O)/C(=C/c1c(O)[nH]c(=O)[nH]c1=O)C=2 ?
Cycloheximide cs: -1.2; Pf growth 48h: 1.7%; HCV inh: -7.0%; AMA1-RON2 inh: -1.5%; Shiga inhibitor: -3.4; Pf growth 96h: 24.0%

Results for Cc1ccn(C(C)CC(=O)N2CCc3ccccc32)n1 (configuration not stated) ?
Cycloheximide cs: 16.7; Pf growth 48h: -1.6%; HCV inh: 0.1%; AMA1-RON2 inh: -7.1%; Shiga inhibitor: -3.8; Pf growth 96h: 67.4%

What do the screens show for `CN(C)/C=C/C(=O)c1ccc(Cl)cc1Cl`?
Cycloheximide cs: 17.4; Pf growth 48h: 5.7%; HCV inh: 11.7%; AMA1-RON2 inh: 20.7%; Shiga inhibitor: 11.2; Pf growth 96h: 32.3%

How did COC(=O)c1ccccc1NC(=O)CSc1ccccc1 do in these assays?
Cycloheximide cs: 1.1; Pf growth 48h: -19.9%; HCV inh: -14.4%; AMA1-RON2 inh: 1.9%; Shiga inhibitor: 24.8; Pf growth 96h: 0.3%

How did Cc1cccc(-c2oc3ccc(-c4ccc5c(c4)OCO5)cc3c2C(=O)OCc2ccc(O)cc2)c1 do in these assays?
Cycloheximide cs: 4.9; Pf growth 48h: 17.2%; HCV inh: 10.8%; AMA1-RON2 inh: 21.6%; Shiga inhibitor: -7.4; Pf growth 96h: 52.1%

Results for Cc1ccccc1-c1nnn(Cc2ccc(F)cc2Cl)n1 ?
Cycloheximide cs: 17.8; Pf growth 48h: 54.0%; HCV inh: -0.6%; AMA1-RON2 inh: 88.8%; Shiga inhibitor: 24.0*; Pf growth 96h: 7.9%

How did CCCc1nn(-c2cc(Cl)ccc2OC)c2c1C(=O)CC(C)(C)C2 do in these assays?
Cycloheximide cs: -4.8; HCV inh: -27.0%; AMA1-RON2 inh: -6.2%; Shiga inhibitor: -7.0; Pf growth 96h: -34.7%

How did CC1CCN(C(=O)CSc2nc3ncccc3[nH]2)CC1 do in these assays?
Cycloheximide cs: 20.3*; Pf growth 48h: 13.0%; HCV inh: 2.2%; AMA1-RON2 inh: 7.3%; Shiga inhibitor: 28.4; Pf growth 96h: 25.9%

Results for O=C(CC1COc2ccccc2O1)NCc1ccccc1 (configuration not stated) ?
Cycloheximide cs: -2.3; Pf growth 48h: -11.3%; HCV inh: 14.3%; AMA1-RON2 inh: -4.4%; Shiga inhibitor: 10.8

Results for COCCCN1CN(S(=O)(=O)c2ccc(C)cc2C)c2nc3ccccc3nc21 ?
Cycloheximide cs: -2.0; Pf growth 48h: inconclusive; HCV inh: 9.6%; AMA1-RON2 inh: 8.2%; Shiga inhibitor: -1.7; Pf growth 96h: inconclusive

Results for Clc1ccc2nc(-c3ccc(Cl)nc3)[nH]c2c1 ?
Cycloheximide cs: 24.4*; Pf growth 48h: inconclusive; HCV inh: inconclusive; AMA1-RON2 inh: -15.2%; Shiga inhibitor: 53.4*; Pf growth 96h: inconclusive

Results for CCN(CC)CCNC(=O)c1ccccc1C(=O)c1ncc[nH]1 ?
Cycloheximide cs: -1.7; Pf growth 48h: -14.0%; HCV inh: 16.7%; AMA1-RON2 inh: 20.6%; Shiga inhibitor: -13.9; Pf growth 96h: 1.65µM*

How did O=S(=O)(c1ccc(-c2nnc(SCc3nnc(-c4ccccc4)o3)o2)cc1)N1CCCC1 do in these assays?
Cycloheximide cs: -0.9; Pf growth 48h: inconclusive; HCV inh: inconclusive; AMA1-RON2 inh: 25.4%; Shiga inhibitor: 14.4; Pf growth 96h: 88.2%

What do the screens show for `CSc1nnc(-c2ccccc2SC)o1`?
Cycloheximide cs: 1.5; Pf growth 48h: inconclusive; HCV inh: -11.3%; AMA1-RON2 inh: -5.1%; Shiga inhibitor: 35.6; Pf growth 96h: 30.3%

How did Cc1ccc2c3c(cccc13)-c1ccccc1C2=O do in these assays?
Cycloheximide cs: 27.7*; Pf growth 48h: 31.1%; HCV inh: 5.62µM*; AMA1-RON2 inh: -31.0%; Shiga inhibitor: 14.3; Pf growth 96h: 306.5%

How did Cc1cccc(-c2noc(-c3ccno3)n2)c1 do in these assays?
Cycloheximide cs: 40.3*; Pf growth 48h: 20.7%; HCV inh: 9.5%; AMA1-RON2 inh: 16.2%; Shiga inhibitor: 91.1*; Pf growth 96h: 17.2%

How did CCCCC(OC(=O)CN1C(=O)COc2ccccc21)C(=O)NC1CCCCC1 (configuration not stated) do in these assays?
Cycloheximide cs: -2.4; Pf growth 48h: -6.7%; HCV inh: -5.4%; AMA1-RON2 inh: 13.4%; Shiga inhibitor: -9.4; Pf growth 96h: 20.7%
